Bioassay records: PubChem, National Center for Advancing Translational Sciences (NCATS)
15-hLO inh – inhibitors of human 15-lipoxygenase (ALOX15) | P16050 | purified 15hLO-1, xylenol orange hydroperoxide absorbance | Potency, µM (highest dose often 57.1 µM), for the others: at the highest dose activity change, negative = inhibition, most hits filed as inhibitors | actives 1.4% (n = 74,000); note: % is set by controls: 0 for no effect and ±100 for the full control effect; nearly all actives have a fitted effect of over 55% in size
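Inhibition is scored from a chromogenic endpoint. After 15 min enzyme-compound contact, arachidonic acid (50 uM final) reacts 6 min with 40 nM 15hLO-1 at room temperature, then Fe-XO reagent is added for 30 min and absorbance ratio recorded.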
CRE-bla Fsk – CRE-bla signaling modulation under forskolin stimulation | CHO CRE-bla reporter (cAMP response element driving beta-lactamase), forskolin EC10, beta-lactamase ratio | Potency, µM (doses to about 38.2 µM), for inactives: top-dose activity change, negative = inhibition, usual class: activators | AID 662 | actives 2.5% (n = 71,000); active = well fitted activation curve with a large enough effect in the signal ratio, with a control signal flat, not every such curve was filed as active; inconclusive = small, poorly fitted or top-dose-only effect, or effect the other way, or a change in a side signal; the % refers to the signal ratio; note: % of control where 0% means no effect
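qHTS titration format; CRE-bla CHO reporter; stimulus EC10 NKH 477, a water-soluble forskolin. Read: CCF4 460/530 nm ratio. Potency expressed as AC50 for activators or inhibitors.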
Hsp90 Hop PPI – changes Hsp90-Hop TPR2A binding signal, up or down; AlphaScreen TPR2A-His6 binding biotin-Hsp90 C-terminal peptide; Potency, µM (titrated, usually from 57 µM), without a hit: at the top dose activity change, negative = inhibition; actives 0.44% (n = 71,000); active = well fitted curve in either direction with a large enough effect; inconclusive = small, poorly fitted or top-dose-only effect, or another doubt; note: % is set by controls: 0 for no effect and ±100 for the full control effect
Tau fil binding – binds recombinant human tau filaments | Potency, µM (titrated, usually from 57.1 µM), inactives show at the top dose activity change, negative = inhibition | recombinant tau filaments, thioflavin S fluorescence, 15 h; filaments grown with octadecylsulfate alongside compound | AID 596 | actives 2% (n = 71,000);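 note: % is set by controls: 0 for no effect and ±100 for the full control effect; actives lower thioflavin S fluorescence by blocking filaments or displacing dye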
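Read-out: ThS fluorescence, 450 nm excitation/510 nm emission; lower signal marks blocked filament formation or displaced dye. Tau at 1 uM with 30 uM ODS, 10 uM ThS, 5 mM DTT, 100 mM NaCl, 10 mM HEPES pH 7.4; 15 h, 37 C.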
IkB sig inh – suppresses IkB signaling in ABC-DLBCL reporter cells; ABC-DLBCL IkBa-CBG/CBR dual luciferase ratio, 4 h; response scale: scaled: untreated 0%, proteasome inhibitor 100%; Potency, µM (series often up to 57.1 µM), for the others: at the highest dose IkBa stabilization activation; actives 0.04% (n = 110,000); AID 445; active = well fitted curve in the direction sought with a large enough effect in the signal ratio, not every such curve was filed as active; inconclusive = small, poorly fitted or top-dose-only effect, or a change in a side signal; the % refers to the signal ratio;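 note: the direction sought is a rising ratio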
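Luminescence ratio of IκBα-fused green versus native red beetle luciferase in OCI-Ly3 cells, 4 h post-doxycycline with compound; red signal alone, scaled from basal (0%) to zero light (-100%), flagged nonspecific or cytotoxic effects.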
* marks the source's active call; other numbers are inactive results; i = inactive; ? = inconclusive; nt = no result given; ! = a repeat was not active; [ ] = dose if it differs, or a comment. This is a sample that favours compounds with a hit; in the whole collection about 3.6% have one here. Unless noted, calls come from the whole dose curve; as a rule, active = well fitted curve in the direction sought with a large enough effect; inconclusive = small, poorly fitted or top-dose-only effect, or another doubt; inactive = no such curve, though single readings can be large; an effect the other way counts as inactive or inconclusive. Potency is the fitted concentration of half-maximal effect.

SMILES	15-hLO inh	CRE-bla Fsk	Hsp90 Hop PPI	Tau fil binding	IkB sig inh
COCCNS(=O)(=O)c1cc(-c2nn(C)c(=O)c3ccccc23)ccc1C	0%	13µM*	-1%	5%	0%
CCOC(=O)c1ccccc1NC(=O)N(Cc1ccc(C)cc1)Cc1cccn1-c1nnc(N2CCCC2=O)s1	nt	nt	nt	nt	0%
Cc1ccc(-n2ncc(C(=O)N3CCN(c4cccc(C)c4)C(C)C3)c2C2CCN(C(=O)OC(C)(C)C)CC2)cc1 (stereo unspecified)	nt	nt	nt	nt	6%
CCOC(=O)c1cc(C)[nH]c(=S)c1C#N	4µM*	?	-4%	-16%	0%
CCOC(=O)c1ccc(N=Cc2nc3ccccc3n2C)cc1	8%	-5%	-1%	-1%	5%
Cc1cccc(-n2c(=O)[nH]c3c(C(N)=O)nc(C(C)C)nc32)c1	-4%	?	-3%	16µM*	-1%
Cc1[nH]nc2nc(SCC(=O)NCC3CCCO3)n(-c3ccc(Br)cc3)c(=N)c12 (stereo unspecified)	1%	7.9µM*	1%	7%	-2%
Oc1ccc(CN2CCN(Cc3ccccc3)CC2)c2cccnc12	59%	3%	4µM*	-24%	1%
Cn1c(=O)c(-c2ccc(Cl)cc2)nc2cnc(Oc3ccccc3)nc21	2%	3.2µM*	-3%	?	-3%[11.4 µM]
OCc1cnc(SCc2cccc(F)c2)n1Cc1ccc(F)cc1	nt	nt	nt	nt	0%
Cc1ccc(-c2nnc3n2N=C(c2ccc(Br)cc2)CS3)cc1	-6%	10µM*	-7%	i	-4%
CC(C)n1c(=O)c2oc3ccccc3c2n(Cc2ccccc2F)c1=O	nt	nt	nt	nt	0%
CN(C)c1ncc2nc(-c3ccc(F)cc3)c(=O)n(-c3ccccc3)c2n1	3%	2.5µM*	2%	33%	-2%[11.4 µM]
COc1ncc2nc(-c3cccs3)c(=O)n(Cc3cccs3)c2n1	-3%	2.5µM*	-6%	159%	1%[11.4 µM]
COCCn1c(=O)c(-c2cc(F)cc(F)c2)nc2cnc(N(C)C)nc21	0%	10µM*	-3%	40%	1%[11.4 µM]
Cc1cc(Cl)ccc1NC(=O)C1CCN(S(=O)(=O)c2ccc3[nH]c(=O)ccc3c2)CC1	nt	nt	nt	nt	2%
O=C1c2ccccc2-c2ccc(NC(=O)[C@H]3CCCC[C@@H]3C(=O)O)cc21	3%[11.4 µM]	?	-6%[11 µM]	-14%[11.4 µM]	-1%[11.4 µM]
CCOC(=O)c1ccccc1Nc1cc(C)nc2nc(C)nn12	-3%	13µM*	-2%	19%	-3%
COc1ccccc1N1C(=O)CC(Nc2ccc(N3CCOCC3)cc2)C1=O (stereo unspecified)	13µM*	?	-10%	-27%	4%
O=C1c2c(O)ccc([N+](=O)[O-])c2C(=O)c2c([N+](=O)[O-])ccc(O)c21	-7%	?	?	0.2µM*	?
Cn1c(NCc2ccccc2O)nc2ccccc21	-1%	6%	-5%	-8%	5%
NC(=O)CCCCn1ccc(NC(N)=NCC(F)(F)F)n1	?	?	-10%	?	0%
COc1cc(OC)c(C2N(c3ccc(Cl)cc3)C(=O)C3CCCN32)cc1OC (stereo unspecified)	1%	5%	-5%	20µM*	-2%
CC(=O)N1CCC2(CC1)C(C#N)=C(N)Oc1c2sc2nc(C)cc(C)c12	?	?	-5%	14%	0%
CC(C)Sc1nc(-c2cccs2)nc2c1c(=O)n(C)c(=O)n2C	5%	3.2µM*	1%	-8%	0%
SMILES	15-hLO inh	CRE-bla Fsk	Hsp90 Hop PPI	Tau fil binding	IkB sig inh
CCOC(=O)c1cc(-c2ccco2)nc2c1c(C)nn2-c1ccccc1	-28%	?	3%	10µM*	-2%
CN(C)C(=O)c1ccc(-c2nc(Nc3ccc(F)cc3)c3ccccc3n2)cc1	-11%	4µM*	-3%	10%	-7%[11.4 µM]
CCNc1ncc2nc(-c3ccc(OC)cc3)c(=O)n(C[C@H]3CCCO3)c2n1	4%	?	-6%	57%	-9%[11.4 µM]
CN(C(=O)c1ccc2c(=O)n3c(nc2c1)CCCCC3)c1ccccc1	3%	?	0%	0%	1%
Cc1cn2c(=O)cc(COC(=O)c3cccc(NC(=O)COc4ccccc4Cl)c3)nc2s1	nt	nt	nt	nt	-1%
O=C(C1CCCCC1)N1CCCC(c2nc3c(nnn3Cc3ccccc3)c(=O)[nH]2)C1 (stereo unspecified)	16µM*	?	1%	5%	-1%
CCOC(=O)c1c(NC(=O)c2nn(CC)cc2Br)c(C#N)cn1-c1ccccc1	-9%	2.5µM*	2%	47%	?
CN(C)c1ccc(-c2ccc3ncnc(N(C)C)c3c2)cc1	-1%	10µM*	-4%	5µM*	?
